{"source": "PubChem BioAssay AID1851", "about": "(National Center for Advancing Translational Sciences (NCATS), 2009)", "note": "Where “and” joins values, the source holds several entries; their conditions need not be identical. Equal values may be shown once. Out of some 16,000 compounds screened, about 5,800 (36%) were called active. Roughly 23% stayed inconclusive and do not appear here. The call rests on the fitted dose curve; in most records, active means well fitted curve in the direction sought with a large enough effect; inconclusive means small, poorly fitted or top-dose-only effect, or effect the other way; inactive means no such curve, though single readings can be large or run the other way. The list shows a part of the results. A structure can be active in one record and inactive in another. On the % scale 0 is the no-effect control and ±100 the full control effect."}
{"target": "Cytochrome P450 2C19 (Homo sapiens) (UniProt P33261)", "sequence (P33261 whole entry, looked up)": "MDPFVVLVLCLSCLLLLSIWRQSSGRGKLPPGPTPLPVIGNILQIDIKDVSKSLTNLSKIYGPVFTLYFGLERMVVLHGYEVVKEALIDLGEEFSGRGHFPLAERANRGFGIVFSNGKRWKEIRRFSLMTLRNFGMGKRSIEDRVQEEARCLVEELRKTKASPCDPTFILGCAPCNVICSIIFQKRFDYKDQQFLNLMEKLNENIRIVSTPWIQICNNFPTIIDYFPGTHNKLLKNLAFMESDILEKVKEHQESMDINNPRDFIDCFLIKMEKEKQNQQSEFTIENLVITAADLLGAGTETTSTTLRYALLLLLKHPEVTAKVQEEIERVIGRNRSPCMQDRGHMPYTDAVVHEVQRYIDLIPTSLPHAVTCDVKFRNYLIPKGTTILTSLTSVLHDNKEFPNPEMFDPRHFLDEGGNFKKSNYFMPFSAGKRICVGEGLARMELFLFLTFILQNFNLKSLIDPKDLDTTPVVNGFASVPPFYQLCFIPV", "test": "Cytochrome panel assay with activity outcomes", "details": "recombinant CYP, pro-luciferin dealkylation, luminescence, p450-cyp2c19; series mostly up to 57.1 µM"}
{"smiles": "Cn1c(CC(=O)Nc2ccc(Cl)c(Cl)c2)nnc1SCC(=O)N1CCN(c2ccccc2)CC1", "AC50": "14.1 µM (active)"}
{"smiles": "COc1ccc(CNc2ncnc3ccc(-c4cccc(C#N)c4)cc23)c(OC)c1", "AC50": "inactive"}
{"smiles": "CC(=O)c1ccc(NC(=O)C(Cc2ccccc2)NC(=O)c2ccco2)cc1", "note": "(stereo unspecified)", "AC50": "15.8 µM (active)"}
{"smiles": "C#CCN1C(C)=C(C(=O)OC)[C@@H](c2cccc([N+](=O)[O-])c2)C(C(=O)OCC)=C1C", "AC50": "5.01 µM (active)"}
{"smiles": "Nc1nc2c(nc(Br)n2[C@@H]2O[C@H]3COP(=O)(O)O[C@H]3[C@@H]2O)c(=O)[nH]1", "AC50": "inactive"}
{"smiles": "COCC(=O)N1CCC2(CCCN(c3ncccn3)C2)CC1", "AC50": "inactive"}
{"smiles": "O=C(O)CC/C=C\\C[C@@H]1CO[C@H](c2ccccc2Cl)O[C@@H]1c1ccccc1O", "AC50": "inactive"}
{"smiles": "CO[C@H]1COC(=O)C/C=C\\[C@H](C)[C@@H](OC)COC(=O)[C@@H](C)COC(=O)C/C=C\\[C@@H]1C", "activity, negative = inhibition": "-29.5% [at 11.4 µM] (inactive)"}
{"smiles": "COC(=O)Cn1cnc(=O)c(C#N)c1/C=C/N(C)C", "AC50": "inactive"}
{"smiles": "C=CCN1C(=NC(=O)CC)SC2CS(=O)(=O)CC21", "note": "(stereo unspecified)", "AC50": "inactive"}
{"smiles": "O=C(Oc1ccccc1N1C(=O)C2CCCCC2C1=O)c1ccccc1", "note": "(stereo unspecified)", "AC50": "25.1 µM (active)"}
{"smiles": "Oc1ccc(Cn2cc[nH]c2=S)cc1", "AC50": "inactive"}
{"smiles": "NC(N)=NC(N)=Nc1ccccc1", "AC50": "25.1 µM (active)"}
{"smiles": "CCCC/C=C/C(NC(=O)c1ccco1)c1ccccc1", "note": "(stereo unspecified)", "AC50": "15.8 µM (active)"}
{"smiles": "COc1ccc(CCN(C)CCC(=O)Nc2c(C)cc(C)cc2C)cc1OC", "AC50": "inactive"}
{"smiles": "COC(=O)N1CCC2(CCN(Cc3nccs3)CC2)CC1", "AC50": "inactive"}
{"smiles": "CC1=C(C(=O)NCCN2CCN(C)CC2)C2(CCC(C)CC2)OC1=O", "note": "(stereo unspecified)", "AC50": "inactive"}
{"smiles": "NCCc1nc(-c2nc(C(=O)O)cs2)cs1", "activity, negative = inhibition": "-18.8% [at 11.4 µM] (inactive)"}
{"smiles": "O=C(Nc1cc(C(F)(F)F)ccc1N1CCCCC1)c1ccc(Br)o1", "AC50": "11.2 µM (active)"}
{"smiles": "C=CCNC(=O)c1onc(CSc2ccc(F)cc2)c1C(=O)O", "AC50": "5.62 µM (active)"}
{"smiles": "Cc1ccc(-n2ncc(N(C)C)c(Cl)c2=O)cc1", "AC50": "inactive"}
{"smiles": "CCN(Cc1ccccc1)Cc1cccc([N+](=O)[O-])c1", "AC50": "5.62 µM (active)"}
{"smiles": "CSc1nncc(-c2ccc(F)c(F)c2)n1", "AC50": "11.2 µM (active)"}
{"smiles": "COc1cc2c(CCNC(C)=O)c[nH]c2cc1O", "AC50": "inactive"}
{"smiles": "O=C(Nc1cccc(F)c1)N1CCCC2(CCN(C(=O)c3cc(C(F)(F)F)cc(C(F)(F)F)c3)CC2)C1", "AC50": "inactive"}
{"smiles": "O=S(=O)(O)c1cc(O)c2c(N=Cc3ccccc3O)cc(S(=O)(=O)O)cc2c1", "AC50": "1.58 µM (active)"}
{"smiles": "NC1(C(=O)O)C[C@@H](C(=O)O)[C@H](C(=O)O)C1", "AC50": "inactive and 7.94 µM (active)"}
{"smiles": "CN(C)c1ncc2nc(-c3cc(F)cc(F)c3)c(=O)n(CCc3ccccc3)c2n1", "AC50": "inactive"}
{"smiles": "CNC(=O)c1sc(SC)cc1-c1ccc(Cl)cc1", "AC50": "0.0562 µM (active)"}
{"smiles": "COc1cc(NC(=O)c2ccccc2Cl)ccc1NC(=O)c1ccco1", "AC50": "8.91 µM (active)"}
{"smiles": "CC1=N[C@@](C)(COC(=O)[C@]2(C)N[C@](C)(CO)CO2)COC1=O", "activity, negative = inhibition": "40.4% [at 11.4 µM] (inactive)"}
{"smiles": "C[C@@H]1O[C@H](O[C@@H]2[C@H](C)O[C@H](O[C@@H]3[C@H](C)O[C@H](O[C@H]4CC[C@]5(C)[C@@H](CC[C@@H]6[C@H]5C[C@@H](O)[C@]5(C)[C@@H](C7=CC(=O)OC7)CC[C@]65O)C4)C[C@@H]3O)C[C@@H]2O)C[C@H](O)[C@@H]1O", "activity, negative = inhibition": "57.7% [at 25.6 µM] (inactive)"}
{"smiles": "CCN1C(=O)c2cccc3c(NC(=O)c4cccc(N5C(=O)CCC5=O)c4)ccc1c23", "AC50": "inactive"}
{"smiles": "S[C@@H]1CCCN(Cc2ccccc2)C1", "AC50": "3.16 µM (active)"}
{"smiles": "COc1cccc(Cn2c(=O)c(-c3cccc(C#N)c3)nc3cnc(Nc4ccccc4)nc32)c1", "AC50": "inactive"}
{"smiles": "O=C(O)CCc1nc(-c2ccccc2-n2cccc2)no1", "activity, negative = inhibition": "-29.3% [at 11.4 µM] (inactive)"}
{"smiles": "COc1ccccc1-c1cncnc1NCCc1cnc[nH]1", "AC50": "0.0794 µM (active)"}
{"smiles": "COc1ccccc1CN(Cc1cc2cc3c(cc2[nH]c1=O)OCCO3)Cc1nnnn1Cc1ccco1", "AC50": "7.08 µM (active)"}
{"smiles": "Cc1ccsc1/C=C1/SC(=O)N(CC(=O)N2CCOCC2)C1=O", "AC50": "inactive"}
{"smiles": "CC(=O)NS(=O)(=O)c1ccc(NC(=O)NC2CCCCC2)cc1", "AC50": "inactive"}
{"smiles": "CC1(C)NC(=O)N(c2ccc([N+](=O)[O-])c(C(F)(F)F)c2)C1=O", "AC50": "126 nM (active) and 251 nM (active)"}
{"smiles": "Cc1cnc(CNc2nc(-c3ccc(C(=O)N(C)C)cc3)nc3ccccc23)cn1", "AC50": "inactive"}
{"smiles": "CCn1c(SCC(=O)Nc2sc3c(c2C(N)=O)CCC(C)C3)nnc1-c1ccco1", "note": "(stereo unspecified)", "AC50": "7.08 µM (active)"}
{"smiles": "CC(=O)NCCNc1cc(-c2ccccc2CN(C)C)ncn1", "AC50": "inactive"}
{"smiles": "CO/N=C\\c1ccc(C(=O)N2[C@H](c3ccc(C)cc3)[C@@H](C)CC[C@H]2C(=O)OC)cc1", "activity, negative = inhibition": "-39.6% [at 11.4 µM] (inactive)"}
{"smiles": "CC1=C(\\C=C/C(C)=C/C=C\\C(C)=C\\C(=O)O)C(C)(C)CCC1", "AC50": "5.01 µM (active)"}
